Activity calls are given as the source filed them. Rule for the calls: active = hit-call score of the fitted dose curve at least 0.9, where 1 is the maximum; inactive = score below 0.9.

The record followed here is PubChem BioAssay (EPA / NIEHS).

The target of experiment [1] is Nuclear respiratory factor 1 (Homo sapiens) (UniProt Q16656). Briefly: ATG_NRF1_CIS: Attagene CIS-FACTORIAL HepG2 Assay for human Nuclear Respiratory Factor 1 (NRF1) Orphan Gene (AID 2282987). The note with it: HepG2 NRF1 cis-element reporter, Attagene multiplex; actives raise or lower the signal. Summed up:
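Using DMSO as baseline, gain- or loss-of-signal was fitted for reporter mRNA levels in HepG2 cells transiently transfected with cis-regulated reporter units. Samples were taken 24 h after dosing and read by RT-PCR with capillary electrophoresis.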

A short description of experiment [2]: ATG_NFI_CIS: Attagene CIS-FACTORIAL HepG2 Assay for human Nuclear Factor I (NFI) (AID 2282989). Particulars: HepG2 cis-regulatory reporter, NFI response element transcription; actives raise or lower the signal. Summed up:
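Reporter transcription driven by endogenous transcription factors in HepG2 cells; 24 h treatment. Quantitation by labelled RT-PCR fragments on capillary electrophoresis, gain- or loss-of-signal relative to DMSO.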

For experiment [3], the target named is Myc proto-oncogene protein (Homo sapiens) (UniProt P01106). Briefly: ATG_Myc_CIS: Attagene CIS-FACTORIAL HepG2 Assay for human Myelocytomatosis (Myc) Proto-Oncogene Transcription Factor (AID 2282990). Particulars: HepG2, Attagene cis-reporter transcription factor activity; actives raise or lower the signal. Summed up:
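After 24 h chemical treatment of HepG2 cells carrying multiplexed cis-regulated reporter constructs, reporter transcripts quantified by RT-PCR and capillary electrophoresis of fluorescent fragments. Gain or loss fitted against DMSO baseline.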

The nature of experiment [4]: ATG_NRF2_ARE_CIS: Attagene CIS-FACTORIAL HepG2 Assay for human Nuclear Factor Erythroid 2 Related Factor 2 (NFR2) response to Antioxidant Response Elements (ARE) (AID 2282992).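 For AC50: reporter mRNA level measured by RT-PCR and capillary electrophoresis fluorescence.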 The note with it: HepG2 Attagene ARE/NRF2 reporter, transcription factor activity; actives raise or lower the signal. In outline:
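HepG2 cells transiently transfected with multiplexed cis-regulated reporter transcription units measure endogenous transcription factor activity. Reporter mRNA at 24 h is quantified by RT-PCR, fluorescent labelling and capillary electrophoresis, with bidirectional fitting relative to DMSO.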

Experiment [5] can be described thus: ATG_Oct_MLP_CIS: Attagene CIS-FACTORIAL HepG2 Assay for human Octamer-Binding Transcription Factor (Oct) (AID 2282993). Particulars: HepG2 Attagene cis-factorial Oct reporter, mRNA; actives raise or lower the signal. In outline: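 Transfected HepG2 cells, 24 h treatment. Reporter mRNA quantified by RT-PCR–capillary electrophoresis; bidirectional fitting against DMSO.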

The target in experiment [6] is Cellular tumor antigen p53 (Homo sapiens) (UniProt P04637). Briefly: ATG_p53_CIS: Attagene CIS-FACTORIAL HepG2 Assay for human p53 Transcription Factor (AID 2282994). Particulars: HepG2 p53 cis-element reporter, Attagene mRNA; actives raise or lower the signal. Summed up: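 HepG2 cells transiently transfected with multiplexed cis-regulated reporter transcription units read endogenous TF activity. After 24 h compound exposure, reporter mRNA was quantified by RT-PCR, fluorescent labelling, HpaI digestion and capillary electrophoresis; bidirectional fits versus DMSO baseline.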
Cellular tumor antigen p53 (Homo sapiens), sequence (P04637 whole entry, looked up): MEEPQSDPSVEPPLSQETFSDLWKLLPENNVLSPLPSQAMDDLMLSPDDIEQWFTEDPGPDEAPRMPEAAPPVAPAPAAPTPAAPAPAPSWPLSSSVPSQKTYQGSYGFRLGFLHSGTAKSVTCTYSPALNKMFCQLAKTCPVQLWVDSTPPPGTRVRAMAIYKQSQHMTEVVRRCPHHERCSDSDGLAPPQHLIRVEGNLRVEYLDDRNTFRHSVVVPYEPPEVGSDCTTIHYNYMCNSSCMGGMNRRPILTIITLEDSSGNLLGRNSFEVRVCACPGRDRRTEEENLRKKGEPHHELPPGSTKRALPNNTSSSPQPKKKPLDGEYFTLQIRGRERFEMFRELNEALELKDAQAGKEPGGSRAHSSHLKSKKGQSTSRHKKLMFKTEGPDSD

Myc proto-oncogene protein (Homo sapiens), sequence (P01106 whole entry, looked up, the tested form may be a part): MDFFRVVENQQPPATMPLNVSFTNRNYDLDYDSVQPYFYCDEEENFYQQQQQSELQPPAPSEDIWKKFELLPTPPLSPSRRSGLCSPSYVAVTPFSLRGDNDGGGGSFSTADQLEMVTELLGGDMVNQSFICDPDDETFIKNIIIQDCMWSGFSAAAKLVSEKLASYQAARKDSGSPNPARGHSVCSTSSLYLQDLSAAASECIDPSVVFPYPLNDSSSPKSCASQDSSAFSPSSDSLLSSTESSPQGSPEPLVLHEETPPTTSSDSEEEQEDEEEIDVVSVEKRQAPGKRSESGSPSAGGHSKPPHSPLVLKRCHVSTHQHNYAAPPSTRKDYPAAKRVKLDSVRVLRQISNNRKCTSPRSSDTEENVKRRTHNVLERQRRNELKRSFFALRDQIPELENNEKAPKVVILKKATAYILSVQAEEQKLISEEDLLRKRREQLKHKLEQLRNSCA
Nuclear respiratory factor 1 (Homo sapiens), sequence (Q16656 whole entry, looked up): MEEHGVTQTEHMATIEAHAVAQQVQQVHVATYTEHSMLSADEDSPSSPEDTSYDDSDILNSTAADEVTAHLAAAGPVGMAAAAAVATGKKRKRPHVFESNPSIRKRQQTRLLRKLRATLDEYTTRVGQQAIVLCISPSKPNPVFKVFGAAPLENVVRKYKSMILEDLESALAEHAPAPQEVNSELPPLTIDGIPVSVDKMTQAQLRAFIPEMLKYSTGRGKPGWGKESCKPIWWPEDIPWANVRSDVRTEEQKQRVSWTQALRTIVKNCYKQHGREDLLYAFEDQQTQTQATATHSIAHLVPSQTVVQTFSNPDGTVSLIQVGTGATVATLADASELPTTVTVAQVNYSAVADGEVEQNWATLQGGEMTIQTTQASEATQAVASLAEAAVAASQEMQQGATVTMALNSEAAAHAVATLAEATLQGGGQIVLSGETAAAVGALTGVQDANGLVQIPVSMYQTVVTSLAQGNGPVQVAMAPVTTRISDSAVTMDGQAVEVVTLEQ

Consider `O=S(=O)(O)CCCN1CCOCC1`, for which the molecule was classed as inactive in experiment [1], in experiment [2], in experiment [3], in experiment [4], in experiment [5] and in experiment [6].
In the case of `CCCCCCCCCCO[C@@H]1O[C@H](CO)[C@@H](O)[C@H](O)[C@H]1O`, the molecule was called inactive in experiment [1], in experiment [2], in experiment [3] and in experiment [5]. The AC50 (usually the concentration giving half of the maximal activity seen) in experiment [4] was 100 µM (active).
In the case of `[Cu+]`, the outcome in experiment [1], in experiment [2], in experiment [3], in experiment [5] and in experiment [6] was inactive. Also, in experiment [4], the AC50 is 2.29 µM (active).
Consider `O=C1CCCCCCCCCCCC(=O)OCCO1`, for which the molecule was classed as inactive in experiment [1], in experiment [2], in experiment [3], in experiment [4] and in experiment [5].
`CC1=CCC(C(C)C)=CC1`: the result in experiment [1], in experiment [2], in experiment [3], in experiment [4], in experiment [5] and in experiment [6] was inactive.
Regarding `[O-]/[N+](=N\O)c1ccccc1`, the call in experiment [1], in experiment [2], in experiment [3], in experiment [5] and in experiment [6] was inactive. The concentration at half-maximal activity (AC50) in experiment [4] was 17.3 µM (active).
Take `ClCCOCCOCCCl`: the molecule was called inactive in experiment [1], in experiment [2], in experiment [3], in experiment [5] and in experiment [6]. For the same molecule, the concentration at half-maximal activity (AC50) in experiment [4] is 54.7 µM (active).
On to `CCOc1ccc(NC(C)=O)cc1`, for which the call in experiment [1], in experiment [2], in experiment [3], in experiment [4], in experiment [5] and in experiment [6] was inactive.
For the molecule `CCCCCCCCCOS(=O)(=O)O`, the molecule was called inactive in experiment [1], in experiment [2], in experiment [3], in experiment [4], in experiment [5] and in experiment [6].
In the case of `CCCC1CCC(=O)CC1`, the outcome in experiment [1], in experiment [2], in experiment [3], in experiment [4] and in experiment [5] was inactive.
Turning to `CC(C)(C)c1ccc(S)cc1`, the molecule was called inactive in experiment [1], in experiment [2], in experiment [3], in experiment [5] and in experiment [6]. Besides, in experiment [4], the AC50 is 16.1 µM (active).
Consider `C[C@H](CCC(=O)O)[C@H]1CC[C@H]2[C@@H]3CC[C@@H]4C[C@H](O)CC[C@]4(C)[C@H]3CC[C@]12C`, for which the call in experiment [1] and in experiment [5] was inactive. Further, the AC50 in experiment [2] was 100 µM (active); in experiment [3] it was 156 µM (active); in experiment [4], 45.4 µM (active); in experiment [6], 100 µM (active).
On to `NC(N)=S`, for which the call in experiment [1], in experiment [2], in experiment [3], in experiment [4], in experiment [5] and in experiment [6] was inactive.
As to `COc1ccc(C(C)=O)cc1`, the molecule was called inactive in experiment [1], in experiment [2], in experiment [3], in experiment [4], in experiment [5] and in experiment [6].
As to `C=COCC1CCC(COC=C)CC1` (stereo not drawn), the result in experiment [1], in experiment [2], in experiment [3], in experiment [5] and in experiment [6] was inactive. Besides, the half-maximal activity concentration (AC50) in experiment [4] is 179 µM (active).
Consider `C=CC(O)CCCCC` (stereo not drawn), for which the molecule was called inactive in experiment [1], in experiment [2], in experiment [3] and in experiment [6]. The concentration at half-maximal activity (AC50) is 38 µM (active) in experiment [4] and 45.6 µM (active) in experiment [5].
As to `CCOCC(C)O` (stereo not drawn), the result in experiment [1], in experiment [2], in experiment [3], in experiment [4] and in experiment [5] was inactive.
As for `CC(=O)CC(=O)N(C)C`, the molecule was called inactive in experiment [1], in experiment [2], in experiment [3], in experiment [4], in experiment [5] and in experiment [6].
With `CC/C=C\CCOC(C)OCC` (stereo not drawn), the molecule was called inactive in experiment [1], in experiment [2], in experiment [3], in experiment [4], in experiment [5] and in experiment [6].
As for `CC(O)CNCC(C)O` (stereo not drawn), the result in experiment [1], in experiment [2], in experiment [3], in experiment [4], in experiment [5] and in experiment [6] was inactive.
In the case of `CCC(C)(CCCC(C)C)OC(C)=O` (stereo not drawn), the result in experiment [1], in experiment [2], in experiment [3], in experiment [4], in experiment [5] and in experiment [6] was inactive.
As to `CCCC[N+](C)(CCCC)CCCC`, the molecule was called inactive in experiment [1], in experiment [2], in experiment [3], in experiment [4] and in experiment [5].
For `NC(=O)c1cccnc1`, the call in experiment [1], in experiment [2], in experiment [3], in experiment [4], in experiment [5] and in experiment [6] was inactive.
